From PubChem BioAssay (NCATS) come the findings set out here.

The conditions of experiment [1]: Ebola virus entry assay, green fluorescence channel.
For experiment [2] the following is noted: Ebola virus entry assay, blue channel fluorescence.
The conditions of experiment [3]: Ebola virus entry assay, green fluorescence channel. This is another data set of the same source.
The conditions of experiment [4]: Ebola virus entry assay, ratio channel readout.
The conditions of experiment [5]: Ebola virus entry assay, green channel fluorescence.
For experiment [6] the following is noted: Ebola virus entry assay, reporter ratio channel; AC50: Channel type: primary unless noted; outcome: Channel type: primary unless noted.
The conditions of experiment [7]: Ebola virus entry assay, blue channel (ratio component).
For experiment [8] the following is noted: Ebola virus entry cell assay, ratio channel.
For experiment [9] the following is noted: Ebola virus entry assay, blue channel fluorescence. The source holds these as a separate data set.
The conditions of experiment [10]: Ebola virus entry reporter assay, green channel fluorescence. In general terms: Reporter assays use an easily measured gene product as a stand-in for the process of interest.
The nature of experiment [11]: qHTS profiling of the MIPE4 collection as inhibitors of Plasmodium falciparum (3D7) proliferation (AID 743344).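 Note: scaled between DMSO vehicle wells and 0.29 µM artemisinin as full inhibition.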 Conditions: P. falciparum 3D7 in erythrocytes, SYBR Green DNA fluorescence, 72 h; at 28.5 µM (top of the series) unless noted. The gist of the method:
(§1)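 Erythrocytes infected with P. falciparum (0.3% parasitemia, 2.5% hematocrit) incubated with compounds 72 h at 37 C, 5% CO2. Lysis with saponin/Triton buffer containing SYBR Green I, overnight at room temperature in the dark; DNA fluorescence (485/535 nm) normalised to 0.29 uM artemisinin and DMSO.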

Experiment [12] in a line: qHTS profiling of the MIPE4 collection as inhibitors of Plasmodium falciparum (DD2) proliferation (AID 743345). To be noted: P. falciparum Dd2 in erythrocytes, SYBR Green DNA, 72 h; at 28.5 µM (top of the series) unless noted. The gist of the method:
as §1
For orientation: In qHTS, concentration-response curves come from the screen itself.

For experiment [13] the following is noted: Ebola virus entry assay, blue channel fluorescence. The source holds these as a separate data set.
A short description of experiment [14]: qHTS profiling of the MIPE4 collection as inhibitors of Plasmodium falciparum (HB3) proliferation (AID 743347).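 Note: plate controls were DMSO vehicle wells for no effect and artemisinin wells for full effect.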 Conditions: P. falciparum HB3 in erythrocytes, SYBR Green DNA, 72 h; at 28.5 µM (top of the series) unless noted. The method in brief:
as §1

The nature of experiment [15]: qHTS profiling of the MIPE4 collection as inhibitors of Plasmodium falciparum (DD2) proliferation (Rep 2) (AID 743346). Conditions: P. falciparum Dd2 in erythrocytes, SYBR Green DNA, 72 h; at 28.5 µM (top of the series) unless noted. The method in brief: as §1
For experiment [16] the following is noted: Ebola virus entry assay, ratio channel.

Structures are written as SMILES. For some of these results: Potency and affinity values are given separately. Activity calls are given as the source filed them.
Throughout, for efficacy: 0% is about no effect.

Consider `O=C1CCc2ccc(OCCCCN3CCN(c4cccc(Cl)c4Cl)CC3)cc2N1`, for which the efficacy in experiment [1] was -27% (inactive). Besides, the call in experiment [2], in experiment [3], in [4], in [5], in experiment [6] and in [7] was inactive. Also, the AC50 – broadly, the concentration at which the activity in the assay is half-maximal – in [8] is 14.1 µM (active).

Take `CN(CCOc1ccc(CC2SC(=O)NC2=O)cc1)c1ccccn1` (stereo unspecified): in [1], the efficacy was -12.2% (inactive). In addition, the result in [2], in experiment [3], in experiment [4], in experiment [5], in experiment [9] and in experiment [6] was inactive. Besides, the result in experiment [7] and in experiment [8] was inactive.

With `CCCNC(=O)NS(=O)(=O)c1ccc(Cl)cc1`, in experiment [1], the efficacy is -18.6% (inactive). Moreover, the outcome in experiment [2], in experiment [3], in experiment [4], in [5], in experiment [9] and in experiment [6] was inactive. In addition, the result in experiment [7], in experiment [10] and in experiment [8] was inactive.

`Cc1ccc(-c2nc3ccc(C)cn3c2CC(=O)N(C)C)cc1`: in experiment [1], the efficacy was -21.9% (inactive). Besides, the compound was classed as inactive in [2], in [3], in [4], in experiment [5], in experiment [9] and in experiment [6]. The outcome in experiment [7], in [10] and in [8] was inactive.

As for `CCCCS(=O)(=O)N[C@@H](Cc1ccc(OCCCCC2CCNCC2)cc1)C(=O)O`, the efficacy in experiment [1] was 9.81% (inactive). For the same compound, the result in [2], in [3], in experiment [4], in experiment [5], in experiment [9] and in experiment [6] was inactive. Also, the result in [7], in [10] and in experiment [8] was inactive.

Consider `C#CCN(C)[C@H](C)Cc1ccccc1`, for which the parasite growth, % of DMSO control in experiment [11] worked out at 92.5%. The compound further registered a parasite growth remaining, % of DMSO control (lower = more inhibition) in experiment [12] of 97.8%. Further, the efficacy in experiment [1] is 21.9% (inactive). Further, the compound was called inactive in [2], in [3], in [4], in [5], in experiment [9] and in [6]. For the same compound, the outcome in [7], in [10] and in experiment [8] was inactive.

In the case of `COc1ccccc1OCC(O)COC(N)=O` (stereo unspecified), the efficacy in experiment [1] is -13% (inactive). Also, the outcome in [2], in experiment [3], in experiment [4], in experiment [5], in experiment [9] and in experiment [6] was inactive. Moreover, the outcome in [7] and in experiment [8] was inactive.

With `Cc1cn[nH]c1`, in experiment [1], the efficacy was -9.66% (inactive). Also, the compound was classed as inactive in experiment [2], in experiment [3], in [4], in [9], in [6] and in experiment [7]. Also, the outcome in experiment [10] and in [8] was inactive.

`COc1cc(Cc2cnc(N)nc2N)cc(OC)c1OC`: in experiment [1], the efficacy was -22.6% (inactive). In addition, the result in [2], in [3], in experiment [4], in [5], in experiment [9] and in [6] was inactive. Further, the outcome in [7], in experiment [10] and in experiment [8] was inactive.

`C[C@]12CC[C@H]3[C@@H](CCC4=CC(=O)CC[C@@H]43)[C@@H]1CC[C@@H]2OC(=O)CCc1ccccc1`: the efficacy in [1] was -39.3% (inactive). In addition, the compound was classed as inactive in [2], in experiment [3], in [4], in experiment [5], in [6] and in [7]. Besides, the compound was called inactive in experiment [10] and in experiment [8].

As to `NS(=O)(=O)c1cc2c(cc1Cl)NC=NS2(=O)=O`, the efficacy in [1] is -8.1% (inactive). The compound was classed as inactive in [2], in [3], in experiment [13], in experiment [5], in experiment [9] and in experiment [6]. Besides, the outcome in [7] and in [8] was inactive.

Regarding `CC(C)CC(N(C)C)C1(c2ccc(Cl)cc2)CCC1` (stereo unspecified), the parasite growth, % of DMSO control in experiment [11] was determined as 90.3%. The parasite growth remaining, % of DMSO control (lower = more inhibition) in experiment [12] was found to be 99.9%. The growth, % of control in experiment [14] was found to be 105%. Moreover, in experiment [1], the efficacy is -28.7% (inactive). Besides, the compound was classed as inactive in [2], in experiment [3], in [4], in experiment [5], in [9] and in experiment [6]. Also, the result in [7] and in [8] was inactive.

In the case of `CC(C)(C(=O)O)c1ccc(C(O)CCCN2CCC(C(O)(c3ccccc3)c3ccccc3)CC2)cc1` (stereo unspecified), in [1], the efficacy was -13% (inactive). Moreover, the result in experiment [2], in [3], in experiment [4], in [5], in [9] and in experiment [6] was inactive. The outcome in experiment [7], in experiment [10] and in [8] was inactive.

With `O=C(O)P(=O)(O)O`, the efficacy in experiment [1] is -12.5% (inactive). Besides, the result in experiment [2], in [3], in experiment [4], in [5], in experiment [9] and in experiment [6] was inactive. In addition, the result in experiment [7], in experiment [10] and in experiment [8] was inactive.

With `CC(C)(C)C(=O)OCOP(=O)(COCCn1cnc2c(N)ncnc21)OCOC(=O)C(C)(C)C`, the efficacy in experiment [1] is -17.9% (inactive). Also, the compound was called inactive in experiment [2], in [3], in [4], in experiment [5], in experiment [9] and in experiment [6]. The result in experiment [7], in experiment [10] and in [8] was inactive.

On to `CCOC(=O)c1ncn2c1CN(C)C(=O)c1cc(F)ccc1-2`, for which the parasite growth, % of DMSO control in [11] came to 69.1%. Moreover, the parasite growth remaining, % of DMSO control (lower = more inhibition) in experiment [12] amounted to 84.4%. In addition, the parasite growth, % of control (lower = inhibition) in experiment [15] was found to be 74.8%. Further, the efficacy in experiment [1] was -22.5% (inactive). The result in experiment [2], in experiment [3], in experiment [13], in experiment [16], in experiment [5] and in experiment [9] was inactive. Further, the outcome in experiment [6], in experiment [7], in experiment [10] and in [8] was inactive.

Consider `CN(C)CCc1c[nH]c2ccc(C[C@H]3COC(=O)N3)cc12`, for which the efficacy in experiment [1] is -13.2% (inactive). The call in experiment [2], in experiment [3], in [4], in experiment [5], in experiment [9] and in [6] was inactive. Further, the result in [7] and in experiment [8] was inactive.

Take `NCCCC(O)(P(=O)(O)O)P(=O)(O)O`: the efficacy in experiment [1] was 11.2% (inactive). The AC50 in experiment [2] was 4.47 µM (active); in experiment [8], 3.98 µM (active). For the same compound, the call in [3], in [4] and in [7] was inactive. Also, in experiment [6], the outcome is “inactive [Channel type: confirmation]”.

`C[C@H]1[C@H](NC(=O)/C(=N/OC(C)(C)C(=O)O)c2csc(N)n2)C(=O)N1S(=O)(=O)O` (stereo in doubt): in experiment [1], the efficacy is 16.2% (inactive). Besides, the call in experiment [2], in experiment [3], in experiment [16], in experiment [5], in experiment [9] and in experiment [6] was inactive. Further, the result in experiment [7], in experiment [10] and in experiment [8] was inactive.

On to `CCCN(CCC)CCc1cccc2c1CC(=O)N2`, for which the efficacy in experiment [1] was 29.5% (inactive). For the same compound, the compound was classed as inactive in experiment [2], in experiment [3], in [4], in [5], in experiment [9] and in experiment [6]. Also, the result in experiment [7] and in experiment [8] was inactive.
